# Measured values: PubChem BioAssay (NCI)
# “And” between values parts separate entries of the source, which are not always exact repeats. Equal entries are not always repeated. About 83,000 compounds went through this panel and 20% of them were active in at least one assay; those are over-represented in the sample as a whole.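 A percent growth of 40 corresponds to 60% growth inhibition; 0 means no net growth; -100 means all cells died. Active threshold: below 10.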 The source made the active and inactive calls.
# Tests used:
# Assay in all cases: NCI-60 one-dose screen, 48 h (100 = growth as untreated, 0 = no growth, -100 = all killed)
# Conditions in all cases: 10 µM unless noted
# DU-145 prostate = test system: DU-145 prostate
# K-562 leukemia = test system: K-562 leukemia
# MALME-3M melanoma = test system: MALME-3M melanoma
# MDA-MB-231 breast = test system: MDA-MB-231 breast
# RXF 393 renal = test system: RXF 393 renal
# SF-268 CNS = test system: SF-268 CNS
# SF-295 CNS = test system: SF-295 CNS
# SF-539 CNS = test system: SF-539 CNS
# UACC-257 melanoma = test system: UACC-257 melanoma
# M14 melanoma = test system: M14 melanoma
Compound,growth (DU-145 prostate),growth (K-562 leukemia),growth (MALME-3M melanoma),growth (MDA-MB-231 breast),growth (RXF 393 renal),growth (SF-268 CNS),growth (SF-295 CNS),growth (SF-539 CNS),growth (UACC-257 melanoma),growth (M14 melanoma)
COc1cc(C=O)ccc1Oc1ccc([N+](=O)[O-])cc1[N+](=O)[O-],110% (inactive),97.3% (inactive),114% (inactive),104% (inactive),111% (inactive),102% (inactive),108% (inactive),107% (inactive),90% (inactive),102% (inactive)
CN(C)C(=O)c1cc2cnc(Nc3ccc(-c4csc5c(=S)cc(N6CCOCC6)oc45)cc3)nc2n1C1CCCC1,16.9% (inactive),10% (inactive),17.8% (inactive),10.2% (inactive),-53.9% (active),11.1% (inactive),1.23% (active),-24.5% (active),4.13% (active),7.51% (active)
BrC1=C(Br)C(Br)(Br)C(Br)=C1Br,106% (inactive),32.9% (inactive),106% (inactive),73.7% (inactive),75.1% (inactive),97.8% (inactive),113% (inactive),82.2% (inactive),84.7% (inactive),65.2% (inactive)
COc1ccc(Cn2cc(C(=O)Nc3cccnc3Nc3ccccc3)nn2)cc1,103% (inactive),108% (inactive),120% (inactive),86.4% (inactive),103% (inactive),96% (inactive),102% (inactive),95.6% (inactive),110% (inactive),106% (inactive)
CON1CCC[C@]2(C)[C@H]3CC[C@@H]4[C@H]5[C@@H](O)C(C)(C)CC[C@]5(CO)CC[C@@]4(C)[C@]3(C)CC[C@H]2C1(C)C,99% (inactive),87% (inactive),110% (inactive),90.5% (inactive),112% (inactive),100% (inactive),102% (inactive),106% (inactive),97.5% (inactive),99.6% (inactive)
Cc1ccc(Cc2cnc(NC(=O)c3cc(C)oc3C)s2)cc1,75.6% (inactive),29.5% (inactive),85.2% (inactive),79.6% (inactive),58.7% (inactive),67.8% (inactive),66.6% (inactive),76.8% (inactive),94.2% (inactive),70.8% (inactive)
NC(=O)c1c(NC(=O)/C=C/c2cccs2)sc2c1CCC(=O)C2,81.6% (inactive),14.3% (inactive),75.1% (inactive),24.6% (inactive),26.9% (inactive),22.5% (inactive),80.9% (inactive),16.3% (inactive),70.7% (inactive),24.8% (inactive)
COc1ccc(-c2cc(-c3cccnc3)nc3sc4c(Cl)nnnc4c23)cc1OC,94.2% (inactive),15.8% (inactive),107% (inactive),77.9% (inactive),104% (inactive),96.7% (inactive),101% (inactive),101% (inactive),78.4% (inactive),88.6% (inactive)
Cc1ccc(S(=O)(=O)OC[C@@]2(C)CC[C@]3(C)CC[C@]4(C)C(=C3C2)C=C[C@@H]2[C@@]3(C)CCCNC(C)(C)[C@@H]3CC[C@]24C)cc1,-1.23% (active),-28.1% (active),15.1% (inactive),-43.7% (active),-7.17% (active),74.7% (inactive),102% (inactive),1.1% (active),61.9% (inactive),-64.9% (active)
COc1cc(/C=C2\C(=O)N(CCCCn3c4ccccc4c(=O)c4ccccc43)c3ccccc32)cc(OC)c1O,60.4% (inactive),15.6% (inactive),66.3% (inactive),70% (inactive),70.5% (inactive),60.1% (inactive),84% (inactive),64.3% (inactive),81.7% (inactive),52.3% (inactive)
O=C(CCCOc1ccc(Br)cc1)Nc1ncc(Cc2ccc(F)cc2)s1,79.8% (inactive),37.1% (inactive),73.1% (inactive),79.5% (inactive),69.2% (inactive),73% (inactive),68.9% (inactive),68.3% (inactive),93.4% (inactive),51% (inactive)
Cc1oc2c(Cc3ccc(NC(=O)c4ccc(Cl)cc4)cc3)ncnc2c1C(=O)NO,105% (inactive),78.3% (inactive),93.9% (inactive),108% (inactive),97.6% (inactive),97.6% (inactive),95.3% (inactive),104% (inactive),84% (inactive),99.6% (inactive)
COc1cc(CNC(=O)CCCC/C=C/C(C)C)ccc1O,112% (inactive) and 120% (inactive),84.1% (inactive) and 93.3% (inactive),154% (inactive) and 95.6% (inactive),85.1% (inactive) and 83.3% (inactive),-46.1% (active) and 98.6% (inactive),84.9% (inactive) and 91.6% (inactive),128% (inactive) and 107% (inactive),95.6% (inactive) and 90.7% (inactive),119% (inactive) and 112% (inactive),117% (inactive) and 99.5% (inactive)
CCN1CCN(CC(=O)Nc2nc3ccc(NCc4ccc(C)cc4)cc3s2)CC1,84.3% (inactive),-0.543% (active),-41.5% (active),59.1% (inactive),56.1% (inactive),73.5% (inactive),88.2% (inactive),22.2% (inactive),34% (inactive),-44% (active)
Nc1ccc(S(=O)(=O)c2ccc(N)cc2)cc1,115% (inactive) and 113% (inactive),104% (inactive) and 144% (inactive),109% (inactive) and 121% (inactive),108% (inactive) and 112% (inactive),104% (inactive) and 108% (inactive),112% (inactive) and 108% (inactive),94.4% (inactive),103% (inactive) and 97.6% (inactive),103% (inactive) and 93.4% (inactive),101% (inactive) and 97.5% (inactive)
COc1cccc(NC(=O)c2sc3nc(C)c(C(O)c4ccccc4)cc3c2N)c1 (stereo not given),13.4% (inactive),6.52% (active),63.2% (inactive),9.72% (active),26.9% (inactive),38.5% (inactive),19.2% (inactive),-5.58% (active),71.4% (inactive),13.9% (inactive)
CC(=O)Nc1c(I)c(NC(C)=O)c(I)c(C(=O)O)c1I,115% (inactive) and 142% (inactive),69.4% (inactive),93.7% (inactive) and 84.5% (inactive),105% (inactive) and 117% (inactive),113% (inactive) and 25.5% (inactive),107% (inactive) and 120% (inactive),90.4% (inactive) and 104% (inactive),99.3% (inactive) and 99.7% (inactive),105% (inactive),95.9% (inactive) and 104% (inactive)
COc1ccc2c(c1)CC[C@@H]1[C@@H]2CC[C@]2(C)C3C(=CCC4C(=O)N(c5ccccc5)C(=O)C43)C[C@@H]12 (stereo not given in full),114% (inactive),76.9% (inactive),96.1% (inactive),86.6% (inactive),93.7% (inactive),94.1% (inactive),96.4% (inactive),96.7% (inactive),86.1% (inactive),89.4% (inactive)
NS(=O)(=O)c1ccc(C(=O)N=Nc2c(O)[nH]c3c(F)cccc23)cc1,113% (inactive),107% (inactive),95.9% (inactive),106% (inactive),97.3% (inactive),107% (inactive),103% (inactive),94.8% (inactive),103% (inactive),101% (inactive)
COc1cc(-c2nn(-c3cccc(NC(=O)CCN4CCN(C)CC4)c3)cc2-c2ccncc2)ccc1Cl,3.19% (active),-10.4% (active),38% (inactive),39.9% (inactive),18.6% (inactive),31.5% (inactive),-6.03% (active),-19.6% (active),39.3% (inactive),-41.6% (active)
COC(=O)[C@H]1Cc2c([nH]c3ccccc23)[C@@H](c2cccs2)N1,106% (inactive),104% (inactive),97.6% (inactive),95.1% (inactive),107% (inactive),98.9% (inactive),100% (inactive),93.1% (inactive),105% (inactive),107% (inactive)
Cc1ccc(-c2nc3nc(-c4ccccc4)nc(N4CCCNCC4)c3o2)cc1,-25.5% (active),-76.4% (active),-85.5% (active),-86.9% (active),-73.2% (active),-26.3% (active),-87.3% (active),-88.5% (active),4.04% (active),-93.9% (active)
COc1ccc(C/C(C)=C(\c2ccc(O)cc2)c2ccc(OCCCN(C)C)cc2)cc1,101% (inactive),70.4% (inactive),97.1% (inactive),106% (inactive),89.5% (inactive),88.1% (inactive),104% (inactive),107% (inactive),92.4% (inactive),99.4% (inactive)
Cc1ccccc1SSc1ccccc1C,6.96% (active),99.1% (inactive),104% (inactive),82.7% (inactive),73.8% (inactive),95.2% (inactive),80.3% (inactive),104% (inactive),105% (inactive),85.2% (inactive)
